The list is not random: actives were taken first. Their share in the collection is about 8.9%.
KB-3-1 cytotox – kills parental KB-3-1 adenocarcinoma cells. Potency, µM (titrated, usually from 46.1 µM), usual class: cytotoxic. KB-3-1 viability, CellTiter-Glo ATP luminescence, 72 h. hit rate 1.4% among 400,000. AID 1347075; note: potency is the fitted concentration of half-maximal effect; % is set by controls: 0 for no effect and ±100 for the full control effect; nearly all actives have a fitted effect of over 60% in size
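Here the drug-naive KB-3-1 line serves as comparator for MDR sub-line selectivity; cells received compound titrations, 72 h at 37 °C, then CellTiter-Glo readout.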
SW480 rerep – induces DNA re-replication in SW480 colon adenocarcinoma cells. SW480 DNA re-replication, Hoechst DNA content imaging, 48 h. Potency, µM (series often up to 46.1 µM), inactives show top-dose re-replication activation, most hits filed as activators. hit rate 1.8% among 340,000; note: potency is the fitted concentration of half-maximal effect; % of control where 0% means no effect; nearly all actives have a fitted effect of over 55% in size
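Per well, 250 cells were exposed to pinned compound for 48 hr. Nuclear DNA was visualised with Hoechst (40 min, 37 C) and total object intensity recorded by fluorescence scanning.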
D3 antag – antagonists of human D3 dopamine receptor; P35462; D3R cells, DiscoveRx beta-arrestin luminescence, antagonist mode; stronger effect = lower value; max response, negative = inhibition, %; hit rate 2.5% among 360,000; AID 652054; in the data active = max response below about -50%; inconclusive = no clear call, values can overlap the other calls; note: % is set by controls: 0 for no effect and ±100 for the full control effect
Target sequence (P35462 whole entry, looked up): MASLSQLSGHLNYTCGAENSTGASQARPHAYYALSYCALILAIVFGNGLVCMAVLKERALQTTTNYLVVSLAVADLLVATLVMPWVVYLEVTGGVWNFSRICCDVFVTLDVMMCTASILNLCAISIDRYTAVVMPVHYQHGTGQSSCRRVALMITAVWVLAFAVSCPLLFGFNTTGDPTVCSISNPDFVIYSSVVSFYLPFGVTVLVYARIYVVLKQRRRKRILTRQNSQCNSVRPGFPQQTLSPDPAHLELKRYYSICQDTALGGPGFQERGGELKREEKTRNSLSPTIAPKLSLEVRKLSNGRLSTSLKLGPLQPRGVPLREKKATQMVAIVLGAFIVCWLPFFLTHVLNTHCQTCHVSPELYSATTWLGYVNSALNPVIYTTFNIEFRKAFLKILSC
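Cells expressing the human receptor were seeded at 1500 cells/well, incubated overnight at 37 degrees C in 5% CO2, then exposed to library compounds with dopamine controls for 90 minutes at 37 degrees C before luminescent detection.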
MCF10A rerep – inducers of DNA re-replication in MCF 10A breast cells. MCF 10A DNA re-replication, Hoechst nuclear intensity, 48 h. Potency, µM (highest dose often 46.1 µM), without a hit: top-dose activity, positive = re-replication, most hits filed as activators. hit rate 2.9% among 350,000. AID 624296; note: potency is the fitted concentration of half-maximal effect; % of control where 0% means no effect; nearly all actives have a fitted effect of over 50% in size
KB-V1 cytotox – KB-V1 MDR subline cytotoxicity | KB-V1 MDR cells viability, CellTiter-Glo, 72 h | Potency, µM (top dose mostly 46.1 µM), hits mostly cytotoxic | hit rate 3.4% among 400,000 | AID 1347076; note: potency is the fitted concentration of half-maximal effect; % is set by controls: 0 for no effect and ±100 for the full control effect; nearly all actives have a fitted effect of over 60% in size
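In this primary screen, KB-V1 cells overexpressing P-gp are incubated with library compounds (lowest to highest concentration) for 72 h at 37 degrees C before a luminescent ATP viability read.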
DRD3 agonist – activates the human D3 dopamine receptor; P35462; D3R DiscoveRx beta-arrestin cells, luminescence, 90 min; max activation, %; hit rate 0.58% among 410,000; AID 652048; in the data active = max activation above about 30%; note: 0% is about no effect
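Agonist mode: compounds and dopamine controls were applied to plated cells for 90 min at 37 degrees C after an overnight attachment at 1500 cells/well. Luminescent read-out followed 30 - 60 minutes at room temperature with DiscoveRx detection reagent.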
Starred values were filed as active, the others as inactive; ! = not active in a repeat; [ ] = dose if it differs, or a comment. Unless noted, calls come from the whole dose curve; as a rule, active = well fitted curve in the direction sought with a large enough effect; inconclusive = small, poorly fitted or top-dose-only effect, or another doubt; inactive = no such curve, though single readings can be large; an effect the other way counts as inactive or inconclusive.

CCc1nnc(NC(=O)c2sc3nc4c(cc3c2N)CCCCCC4)s1 was read as KB-3-1 cytotox inactive, SW480 rerep inconclusive, D3 antag 7, MCF10A rerep 18µM*, KB-V1 cytotox inactive and DRD3 agonist 0.
CC1(Oc2cccc(Cl)c2)CCN(Cc2ccc(OC(F)(F)F)cc2)C1 (stereo not drawn) was read as KB-3-1 cytotox inactive, D3 antag 3, KB-V1 cytotox inactive and DRD3 agonist 2.
`CS(=O)(=O)OCCCNCCCOS(C)(=O)=O` gave DRD3 agonist -4.
`COc1ccc(C(=O)CCc2ccc(OC)c(OC)c2)cc1` gave KB-3-1 cytotox inconclusive, SW480 rerep -1%, D3 antag 17, MCF10A rerep 9%, KB-V1 cytotox inactive and DRD3 agonist 7.
`C=CCN1CCN(Cc2cnc(Cl)s2)CC1` gave KB-3-1 cytotox inactive, SW480 rerep 2%, D3 antag -26, MCF10A rerep 2%, KB-V1 cytotox inactive and DRD3 agonist -4.
Screening COc1cccc(NC(=S)NC(=O)c2cncc(Br)c2)c1 returned KB-3-1 cytotox inconclusive, SW480 rerep 18µM*, D3 antag -9, MCF10A rerep 16%, KB-V1 cytotox inactive and DRD3 agonist -17.
Screening COc1cccc(NC(=O)CSCc2cc(=O)c3ccc(C)c(C)c3[nH]2)c1 returned KB-3-1 cytotox inactive, KB-V1 cytotox inactive and DRD3 agonist 4.
Screening CCOc1ccc(OCC)c(NC(=O)c2cc(S(=O)(=O)N3CCc4ccccc43)cn2C)c1 returned DRD3 agonist 4.
`CCCc1cnc2c(c1SCC(=O)Nc1ccc([N+](=O)[O-])cc1)c(=O)n(C)c(=O)n2C` gave KB-3-1 cytotox inactive, KB-V1 cytotox inactive and DRD3 agonist -5.
Screening Cc1cc(-c2n[nH]c(=S)n2/N=C/C(Cl)=C/c2ccccc2)n[nH]1 returned KB-3-1 cytotox inconclusive, SW480 rerep inconclusive, D3 antag -26, MCF10A rerep 4.6µM*, KB-V1 cytotox 21µM* and DRD3 agonist -13.
Screening O=C(N/N=C/c1ccc(F)cc1)c1cc(-c2ccco2)nc2ccccc12 returned KB-3-1 cytotox inconclusive, SW480 rerep inconclusive, D3 antag -23, MCF10A rerep 13µM*, KB-V1 cytotox inconclusive and DRD3 agonist -2.
CC=CC1=C(C(=O)O)N2C(=O)[C@H](NC(=O)[C@H](N)c3ccc(O)cc3)[C@@H]2SC1 was read as SW480 rerep 1% and MCF10A rerep 1%.
Screening CCOC(=O)c1c(C)[nH]c(C)c1S(=O)(=O)NCC(=O)NCc1ccc(C)cc1 returned KB-3-1 cytotox inactive, KB-V1 cytotox inactive and DRD3 agonist 0.
Screening CC(=O)Nc1ccc(NC(=O)c2ccc(CN3CCc4ccccc4C3)cc2)cc1 returned KB-3-1 cytotox inactive, SW480 rerep -11%, D3 antag -55*, MCF10A rerep 2%, KB-V1 cytotox inactive and DRD3 agonist -13.
For COCCOc1cc(NCc2ccccc2)c2ncn(C(C)C)c2c1 the results were KB-3-1 cytotox inactive, SW480 rerep inconclusive, D3 antag -71*, MCF10A rerep -3%, KB-V1 cytotox inconclusive and DRD3 agonist -15.
Screening CN1CCc2cccc3c2[C@H]1Cc1ccc(O)c(O)c1-3 returned KB-3-1 cytotox inconclusive, SW480 rerep 8.2µM*!, D3 antag -20, MCF10A rerep 2.9µM*, KB-V1 cytotox inconclusive and DRD3 agonist 76*!.
Screening O=c1[nH]c2cc([N+](=O)[O-])c(NCCO)c([N+](=O)[O-])c2[nH]1 returned KB-3-1 cytotox inactive, SW480 rerep -7%, D3 antag -59*, MCF10A rerep 8%, KB-V1 cytotox inactive and DRD3 agonist -18.
For Cc1nc(N2CCN(C(=O)c3ccco3)CC2)c2oc3ccccc3c2n1 the results were KB-3-1 cytotox 12µM*, SW480 rerep 8.2µM*, D3 antag 7, MCF10A rerep inconclusive, KB-V1 cytotox inconclusive and DRD3 agonist 0.
`CCOC(=O)c1cccc(NC(=O)c2ccc3c(Cl)c4c(nc3c2)CCC4)c1` gave KB-3-1 cytotox inactive, KB-V1 cytotox inactive and DRD3 agonist 8.
Screening CC1(C(=O)Nc2ccc3c(c2)OCCO3)CSCC(=O)N1CCCN1CCOCC1 (stereo not drawn) returned KB-3-1 cytotox inactive, D3 antag -12, KB-V1 cytotox inactive and DRD3 agonist 1.
Cc1ccc(/C(=N/Nc2ncnc3ccccc23)C(=O)O)cc1 was read as KB-3-1 cytotox inactive, SW480 rerep 18µM*, D3 antag inconclusive, MCF10A rerep 12%, KB-V1 cytotox inactive and DRD3 agonist -7.
O=C(Nc1cccc(S(=O)(=O)N2CCCC2)c1)c1ccc(Cl)nc1 was read as KB-3-1 cytotox inconclusive, SW480 rerep 18µM*, D3 antag 6, MCF10A rerep inconclusive, KB-V1 cytotox inconclusive and DRD3 agonist 0.
Screening CC1Cn2c(nnc2C23CC4CC(CC(C4)C2)C3)S1 (stereo not drawn) returned KB-3-1 cytotox inactive, SW480 rerep inconclusive, D3 antag 6, MCF10A rerep 15µM*, KB-V1 cytotox inactive and DRD3 agonist 7.
`CN1c2ccccc2C(O)=C(C(=O)Nc2ccccc2)S1(=O)=O` gave KB-3-1 cytotox inactive, SW480 rerep -3%, D3 antag 9, MCF10A rerep -6%, KB-V1 cytotox inactive and DRD3 agonist 0.
`O=[N+]([O-])c1ccccc1/C=N/n1c(-c2cccnc2)n[nH]c1=S` gave KB-3-1 cytotox inactive, SW480 rerep -2%, D3 antag -86*, MCF10A rerep 6%, KB-V1 cytotox inconclusive and DRD3 agonist -18.
`O=C(Nc1ccc2c(c1)CCCN2C(=O)c1cccs1)c1ccc(F)c(F)c1` gave KB-3-1 cytotox inconclusive, KB-V1 cytotox inactive and DRD3 agonist 10.
For O=S(=O)(c1ccc(Br)c2nsnc12)N1CCOCC1 the results were KB-3-1 cytotox inactive, SW480 rerep inconclusive, D3 antag 5, MCF10A rerep 21µM*, KB-V1 cytotox inactive and DRD3 agonist -1.
`Cn1c(N)c(C(=O)CSc2nc(C3CC3)n(-c3ccccc3)n2)c(=O)n(C)c1=O` gave KB-3-1 cytotox inactive, SW480 rerep -5%, D3 antag -23, MCF10A rerep 0%, KB-V1 cytotox inactive and DRD3 agonist -3.

Source: PubChem (National Center for Advancing Translational Sciences (NCATS))
